Data from PubChem BioAssay (EPA / NIEHS).
Inconclusive results are not listed. The source made the active and inactive calls. Rule for the calls: active = hit-call score of the fitted dose curve at least 0.9, where 1 is the maximum; inconclusive = response in the unintended direction; inactive = score below 0.9.

Experiment: Tanguay_ZF_120hpf_OTIC_legacy: (Legacy) Oregon State University Tanguay Lab 120 Hour Post-fertilization zebrafish Assay for Otic Vesicle Malformation (AID 2283639)
Protocol: Tanguay_ZF_120hpf_legacy is a whole embryo, multiplexed endpoint assay using zebrafish larvae exposed for 120 hours post fertilization on a 96-well plate.Tanguay_ZF_120hpf_OTIC_legacy is one of one assay component(s) measured or calculated from the Tanguay_ZF_120hpf_legacy assay. It is designed to make measurements of zebrafish development as detected with brightfield microscopy of developing zebrafish embryos.Data from the assay component Tanguay_ZF_120hpf_OTIC_legacy was analyzed into 1 assay endpoints. This assay endpoint, Tanguay_ZF_120hpf_OTIC_legacy, was analyzed in the positive analysis fitting direction relative to DMSO as the negative control and baseline of activity. Using a type of morphology reporter, gain-of-signal activity can be used to understand changes in developmentals as they relate to the whole embryo. To generalize the intended target to other relatable targets, this assay endpoint is annotated to the zebrafish development intended target family, where the subfamily is otic vesicle morphogenesis.
Zebrafish husbandry: Tropical 5D wild-type adult zebrafish were housed in at an approximate density of 1000 per 100 gallon tank at the Sinnhuber Aquatic Research Laboratory, Oregon State University, Corvallis, OR. Each tank was kept at standard laboratory conditions of 28C on a 14-h light/10-h dark photoperiod in fish water consisting of reverse osmosis water supplemented with a commercially available salt (Instant Ocean). Spawning funnels were placed into the tanks the night prior, and embryos were collected and staged. […] Ten microliters of each row of dilution plate 2 was added to 2 exposure plates. The final DMSO concentration used was 0.64% (vol/vol). Thirty-two embryos were also exposed to 5uM trimethyltin chloride (positive control). Plates were sealed to prevent evaporation and foil covered to reduce light exposure and kept in a 28C incubator. Embryos were statically exposed until 120 hpf. At 24 hpf, embryos were assessed for photomotor response using a custom photomotor response analysis tool (PRAT) and for developmental toxicity endpoints (MO24: mortality at 24 hpf, DP: developmental progression, SM: spontaneous movement, and NC: notochord distortion). At 120 hpf, locomotor activity was measured using Viewpoint Zebralab and assessed for 18 endpoints. Zebrafish acquisition and analysis program (ZAAP), a custom program designed to inventory, acquire, and manage zebrafish data, was used to collect developmental endpoints as either present or absent (i.e., binary responses were recorded). If mortality occurred for an embryo (at either 24 or 120 hpf), the non-mortality endpoints were not measured.

| Compound | outcome | AC50 |
| --- | --- | --- |
| CCCCCCCCCC | inactive | – |
| CCOC(N)=O | inactive | – |
| CCOc1ccc2[nH]cc(C(=O)NCc3ccccc3)c(=O)c2n1 | inactive | – |
| NC(=O)N1c2ccccc2C=Cc2ccccc21 | inactive | – |
| CCc1cccc(CC)c1N | inactive | – |
| CCCCCOC(C)=O | inactive | – |
| CCCCCCCCCCCCCCCCOS(=O)(=O)O | inactive | – |
| O=C(NO)C1(NS(=O)(=O)c2ccc(Oc3ccc(F)cc3)cc2)CCOCC1 | inactive | – |
| O=C(O)c1cccc(C[C@@H]2COc3ccc(OCc4nc5cc(F)ccc5s4)cc3[C@@H]2O)c1 | inactive | – |
| CCn1nc(C)c2c1C(=O)NCC(c1ccc(O)cc1)=N2 | inactive | – |
| NC(=O)N(O)[C@@H]1COc2cc(OCc3ccccc3)ccc21 | inactive | – |
| Cn1c(=O)c2[nH]cnc2n(C)c1=O | inactive | – |
| C=CN1CCCC1=O | inactive | – |
| OC(Cn1cncn1)(Cn1cncn1)c1ccc(F)cc1F | inactive | – |
| OC[C@H]1O[C@@H]2O[C@H]3[C@H](O)[C@@H](O)[C@@H](O[C@H]4[C@H](O)[C@@H](O)[C@@H](O[C@H]5[C@H](O)[C@@H](O)[C@@H](O[C@H]6[C@H](O)[C@@H](O)[C@@H](O[C@H]7[C@H](O)[C@@H](O)[C@@H](O[C@H]1[C@H](O)[C@H]2O)O[C@@H]7CO)O[C@@H]6CO)O[C@@H]5CO)O[C@@H]4CO)O[C@@H]3CO | inactive | – |
| OC[C@H]1O[C@@](CO)(O[C@H]2O[C@H](CO)[C@@H](O)[C@H](O)[C@H]2O)[C@@H](O)[C@@H]1O | inactive | – |
| CCCCCCOC(=O)CC(CC(=O)OCCCCCC)(OC(=O)CCC)C(=O)OCCCCCC | inactive | – |
| C[C@]12C=CC(=O)C=C1CC[C@H]1[C@@H]3C[C@@H](O)[C@](O)(C(=O)CO)[C@@]3(C)C[C@H](O)[C@@]12F | inactive | – |
| O=C(O)c1cccc(C(=O)O)c1 | inactive | – |
| CC(C)C(=O)Nc1ccc([N+](=O)[O-])c(C(F)(F)F)c1 | inactive | – |

| Compound | outcome | AC50 |
| --- | --- | --- |
| CC1(C)C(=O)N(Cl)C(=O)N1Cl | inactive | – |
| CCCCN1C(=O)[C@@H]([C@H](O)C2CCCCC2)NC(=O)C12CCN(Cc1ccc(Oc3ccc(C(=O)O)cc3)cc1)CC2 | inactive | – |
| OCC(CO)(CO)CO | inactive | – |
| Cc1ccc(S(=O)(=O)NC(=O)NN2CCCCCC2)cc1 | inactive | – |
| c1ccc(C(O[C@@H]2CCCN(CCc3ccc4c(c3)OCO4)C2)c2ccccc2)cc1 | – | 45.8 µM (active) |
| CC(C)CC(C)O (stereo not given) | inactive | – |
| NC(N)=O | inactive | – |
| OCCOCCOCCO | inactive | – |
| NNC(=O)c1ccncc1 | inactive | – |
| Nc1ccn([C@@H]2O[C@H](CO)[C@@H](O)[C@@H]2O)c(=O)n1 | inactive | – |
| COc1cc2c(c(OC)c1OC)-c1ccc(OC)c(=O)cc1[C@@H](NC(C)=O)CC2 | – | 25 µM (active) |
| O=c1[nH]cnc2c1ncn2[C@H]1CC[C@@H](CO)O1 | inactive | – |
| CC[C@H](C)C(=O)O[C@H]1C[C@H](O)C=C2C=C[C@H](C)[C@H](CC[C@@H](O)C[C@@H](O)CC(=O)O)[C@H]21 | inactive | – |
| C=CCc1cc(S(=O)(=O)c2ccc(O)c(CC=C)c2)ccc1O | inactive | – |
| CC(C)c1nnc2ccc(-c3ocnc3-c3cc(F)ccc3F)cn12 | inactive | – |
| CCCCCCCCN(C)C | inactive | – |
| O=S(=O)(O)c1ccc(N=Nc2c(O)ccc3cc(S(=O)(=O)O)ccc23)cc1 | inactive | – |
| CCCC(CCC)C(=O)O | inactive | – |
| c1ccc2cc3ccccc3cc2c1 | inactive | – |
| CCCOc1ccc(S(=O)(=O)N2CCN(CC)CC2)cc1-c1nc2c(CC)n(Cc3ccccn3)nc2c(=O)[nH]1 | inactive | – |
